Assay outcomes from PubChem.
Sfp PPTase inh – Sfp phosphopantetheinyl transferase inhibition. hit rate 3.5% among 310,000. AID 1490. Q9F4F7. Biochemical Sfp PPTase activity, qHTS. Potency, µM, without a hit: largest response in the series, negative = inhibition, hits mostly inhibitors;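 also: the enzyme is Sfp with the accession as filed and its product quenches rhodamine fluorescence; 0% = enzyme reaction without inhibitor and -100% = no enzyme wells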
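Reaction rates are the 30-min fluorescence difference (ex 525, em 598 nm) in wells containing 15 nM Sfp, 5 uM rhodamine-CoA and 12.5 uM BHQ-2-YbbR at pH 7.6 with 10 mM MgCl2.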
PLK1 PBD inh – PLK1 (human) polo-box domain binding inhibition; Potency, µM, without a hit: max response, negative = inhibition, actives largely listed as inhibitors; Plk1 PBD binding of FITC phosphopeptide, fluorescence polarization; P53350; AID 720504; hit rate 2.8% among 360,000; also: series mostly up to about 57 µM; nearly all actives have a fitted effect of over 65% in size
ALDH1A1 inh – blocks purified human ALDH1A1 activity. Purified ALDH1A1, NADH fluorescence, propionaldehyde substrate. Potency, µM (top dose mostly 75.3 µM), inactives show top-dose activity, negative = inhibition, most hits filed as inhibitors. hit rate 7.3% among 220,000. AID 1030; active = well fitted inhibition curve with a large enough effect, not every such curve was filed as active; inconclusive = small, poorly fitted or top-dose-only effect, or another doubt; inactive = no such curve, though single readings can be large or run the other way;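 also: plate controls were no enzyme wells and a reference inhibitor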
Gal4-VP16 FLuc – inhibits Gal4-VP16 luciferase reporter, ROR gamma counter-screen; Drosophila S2 Gal4-VP16 UAS-luciferase, luminescence, 20 h; Potency, µM (doses to about 53.6 µM), for the others: at the highest dose activity, negative = inhibition, usual class: inhibitors; hit rate 3.5% among 310,000;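 also: Gal4-VP16 expression switched on by copper sulfate through the metallothionein promoter; nearly all actives have a fitted effect of over 50% in size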
RORg inh – blocks mouse ROR gamma transcriptional activity; P51450; Drosophila S2 Gal4-RORgamma UAS-luciferase reporter, 20 h; Potency, µM (titrated, usually from 53.6 µM), for the others: at the highest dose activity change, negative = inhibition, usual class: inhibitors; hit rate 5.4% among 310,000; AID 2551; also: nearly all actives have a fitted effect of over 60% in size
Target sequence (P51450 whole entry, looked up, the tested form may be a part): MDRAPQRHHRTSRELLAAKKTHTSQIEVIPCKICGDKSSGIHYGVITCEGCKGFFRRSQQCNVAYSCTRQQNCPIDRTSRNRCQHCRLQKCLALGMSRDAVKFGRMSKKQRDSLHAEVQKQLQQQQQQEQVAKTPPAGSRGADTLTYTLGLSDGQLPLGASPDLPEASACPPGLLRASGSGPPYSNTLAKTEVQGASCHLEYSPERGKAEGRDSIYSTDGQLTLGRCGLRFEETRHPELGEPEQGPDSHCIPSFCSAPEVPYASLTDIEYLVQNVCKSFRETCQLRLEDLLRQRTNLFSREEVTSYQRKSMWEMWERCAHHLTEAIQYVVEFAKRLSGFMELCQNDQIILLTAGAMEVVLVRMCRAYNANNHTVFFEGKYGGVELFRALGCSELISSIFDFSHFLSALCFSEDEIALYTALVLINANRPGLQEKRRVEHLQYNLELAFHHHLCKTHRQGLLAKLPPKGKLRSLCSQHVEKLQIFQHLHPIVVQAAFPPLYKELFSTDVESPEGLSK
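A Gal4/UAS one-hybrid system in insect cells: metallothionein-promoter Gal4–ROR gamma fusion plus Photinus luciferase reporter. Copper sulfate 700 uM final, 20 hr ambient incubation, luminescent detection after 10 min with reagent.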
TbPYK inh – confirmation of Trypanosoma brucei pyruvate kinase inhibitors; shares compounds with PLK1 PBD inh; recombinant TbPYK, Kinase-Glo ATP luminescence; Potency, µM (top dose mostly 76.9 µM), for the others: at the top dose activity change, negative = inhibition, hits mostly inhibitors; hit rate 67% among 890; also: nearly all actives have a fitted effect of over 70% in size
TbPYK ADP-Glo – inhibits T. brucei pyruvate kinase in orthogonal ADP-Glo assay | shares compounds with PLK1 PBD inh | recombinant TbPYK, ADP-Glo luminescence, 60 min | Potency, µM (doses to about 76.9 µM), inactives show at the top dose activity change, negative = inhibition, usual class: inhibitors | hit rate 62% among 890 | AID 720584; also: nearly all actives have a fitted effect of over 75% in size
* marks the source's active call; other numbers are inactive results; ? = inconclusive; nt = not tested or not shown; [ ] = dose if it differs, or a comment. Only some compounds are listed: those with a hit (about 12% of all), similar ones and a draw of the others. Unless noted, calls follow the shape of the dose curve; as a rule, active = well fitted curve in the direction sought with a large enough effect; inconclusive = small, poorly fitted or top-dose-only effect, or another doubt; inactive = no such curve, though single readings can be large; an effect the other way counts as inactive or inconclusive. Unless noted, % is scaled to controls: 0 for no effect and ±100 for the full control effect; potency is read from the fitted curve at half-maximal effect.

SMILES	Sfp PPTase inh	PLK1 PBD inh	ALDH1A1 inh	Gal4-VP16 FLuc	RORg inh	TbPYK inh	TbPYK ADP-Glo
O=C(O)Cc1ccc2sc(-c3ccccc3)nc2c1	13%	0%	-5%	-13%	-11%	32µM*	7%
O=C1CCCc2c1nc(-c1ccc([N+](=O)[O-])cc1)n2O	?	4%	?	-9%	-28%	nt	nt
Oc1ccc(/C=N/Nc2nccnc2Cl)c(O)c1	14%	1%	?	16µM*	?	?	3%
COc1ccc(CCNC(=O)/C=C/c2ccco2)cc1	-61%	0%	nt	30%	?	?	?
N#CCCCS(=O)(=O)c1ccccc1	23%	nt	5%	-3%	-14%	nt	nt
COC(=O)c1sc(NC(=O)OCc2ccccc2)nc1CCNC(=O)OC(C)(C)C	nt	4%	nt	nt	nt	nt	nt
N/C(=N/OC(=O)c1ccccc1Cl)c1nonc1N	-11%	-4%	-4%	-10%	20%	25µM*	6%
O=C(Nc1ccc(Cl)cc1)C(Cl)C(=O)c1ccccc1 (stereo not given)	28µM*	0.6µM*	nt	?	-71%	7.9µM*	14µM*
Nc1nc(SCC(=O)Nc2ncc(Cl)cc2Cl)n[nH]1	nt	-18%	nt	nt	nt	nt	nt
Cc1ccc(/C=C/C(=O)NCc2ccc(S(N)(=O)=O)cc2)o1	3.5µM*	27µM*	1.8µM*	-22%[10 µM]	-3%	6.3µM*	1.6µM*
C[C@@H]1CCCCO[C@H](CN(C)C(=O)C2CCCCC2)[C@@H](C)CN([C@H](C)CO)C(=O)c2cc(N(C)C)ccc2O1	nt	?	nt	nt	nt	28µM*	?
CC1=CC(=O)C=CC1=Nc1ccc(N(C)C)cc1	nt	?	nt	nt	nt	22µM*	-16%
Cc1ccc(/C=C/C(=O)NC2CCCCCCC2)o1	-117%	24µM*	3.5µM*	13µM*	-92%	?	?
O=[N+]([O-])c1cc(-c2ccc(C(=S)N3CCOCC3)o2)ccc1Cl	-95%	2.7µM*	4µM*	29%	-24%	16µM*	16µM*
CCCNC(=O)OC[C@H]1O[C@@H](CCO/N=C2/C[C@@H](O)[C@@H](O)[C@@H]3[C@@H]4C(=O)N(CC)C(=O)[C@H]4CC[C@@H]23)C=C[C@@H]1Oc1ccc(OC)cc1	7%	nt	-11%[13.5 µM]	-4%[10 µM]	-1%[10 µM]	nt	nt
CC1=C(C#N)C(=O)NC(=O)/C1=C/c1ccc(-c2ccc(S(N)(=O)=O)cc2)o1	79µM*	9.5µM*	?	14%	-2%	-17%	-22%
COc1cc2c(cc1OC)C(=O)OC2	13%	nt	8%	-2%	-37%	nt	nt
CN(C)c1ccc(-c2cncnc2N(C)Cc2ccco2)cc1	-6%	nt	?	5%	-43%	nt	nt
Cc1ccc(S(=O)(=O)N(C)C[C@H]2OCCCC[C@@H](C)Oc3ccc(N(C)C)cc3C(=O)N([C@H](C)CO)C[C@@H]2C)cc1	nt	-9%	nt	nt	nt	7.1µM*	7.9µM*
O=C(c1csnn1)N1CCC2(CCCN(c3ccncc3)C2)CC1	13%	nt	-10%	-1%	-18%	nt	nt
Cc1nonc1C(=O)N/N=C/c1ccc(O)c(O)c1	-6%	0%	-9%	-10%	15%	?	4%
CCC(Cl)CC(Cl)C(Cl)C(Cl)C(Cl)C(C)Cl (stereo not given)	nt	nt	?	22%	3%	nt	nt
CCOc1ccc(S(=O)(=O)N(C(=O)c2ccco2)c2cc3sc(=O)oc3c3ccccc23)cc1	5.6µM*	?	?	?	?	?	?
COC1=CC(=O)C(C2CC(=O)c3c(O)cc(O)cc3O2)=CC1=O (stereo not given)	nt	4.2µM*	nt	nt	nt	16µM*	28µM*
O=[N+]([O-])c1ccccc1-c1ccc(C(=S)N2CCCC2)o1	7.9µM*	2.7µM*	2.2µM*	-17%	-6%	18µM*	32µM*
